# A selection: hits, their analogues and other compounds. The true share with any hit is near 1.4%.
# HTT ATP protect: qHTS Multiplex Assay to Identify Dual Action Probes in a Cell Model of Huntington: Cytoprotection (ATP) | PC12 HTT-Q103 induced, cytoprotection, ATP luminescence, 40 h | Potency, µM (highest dose often 56.4 µM), for the others: cytoprotection (ATP increase), most hits filed as activators | 230,000 compounds, 0.14% hits; note: % of control where 0% means no effect; nearly all actives have a fitted effect of over 45% in size
#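 Huntington model: PC12 line, ecdysone-inducible HTTQ103 exon1–GFP, tebufenozide 100 nM. Test articles in a dose series. Endpoint luminescence from cellular ATP.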
# ERK EGF block: qHTS Assay for Inhibitors of the ERK Signaling Pathway using a Homogeneous Screening Assay; Stimulation with EGF; Potency, µM (doses to about 11.5 µM), for inactives: top-dose activity change, negative = inhibition, usual class: inhibitors; 130,000 compounds, 0.41% hits; AID 1454, 2008; HEK293-V1b, EGF-stimulated phospho-ERK AlphaScreen;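 note: plate controls were stimulated vehicle wells for no effect and unstimulated vehicle basal for full effect; nearly all actives have a fitted effect of over 55% in size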
#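 Cell line HEK293 (stable V1b), low serum overnight. Pretreatment: compound 30 min, 37C. EGF 25 nM, 5 min. Detection: SureFire AlphaScreen, 5 h RT. AC50 via standard Hill equation.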
# HTT aggregate: qHTS Multiplex Assay to Identify Dual Action Probes in a Cell Model of Huntington: Aggregate Formation (GFP); PC12 HttQ103-GFP aggregates, Acumen cytometry, 40 h; Potency, µM (doses to about 46.1 µM), for inactives: at the highest dose activity change, negative = inhibition, actives largely listed as inhibitors; 220,000 compounds, 1.1% hits; AID 1688, 2009; note: % is set by controls: 0 for no effect and ±100 for the full control effect; nearly all actives have a fitted effect of over 60% in size
#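 Aggregate formation scored by laser-scanning cytometer (488 excitation, 500–530 emission) in lysed PC12 cells expressing Q103-GFP after 100 nM tebufenozide induction; library tested in dose series, with ATPLite reagent added in the multiplex.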
# An asterisk follows results filed as active; ? = inconclusive; . = no result shown; ! = not active in a repeat; [ ] = dose if it differs, or a comment. Calls come from the whole dose curve; as a rule, active = well fitted curve in the direction sought with a large enough effect; inconclusive = small, poorly fitted or top-dose-only effect, or another doubt; inactive = no such curve, though single readings can be large; an effect the other way counts as inactive or inconclusive. Potency is the fitted concentration of half-maximal effect.
SMILES,HTT ATP protect,ERK EGF block,HTT aggregate
Cc1cccc(OCC(=O)Nc2ccc(N3CCN(C(=O)c4ccccc4)CC3)cc2)c1,7%[0.074 µM],?,13µM*
COCCn1c(=O)c(C)nc2cnc(OC)nc21,5%,.,.
COc1ccccc1OCC(O)Cn1c(=N)n(Cc2ccccc2)c2ccccc21 (configuration not stated),-7%[10 µM],.,?
CCN1C(C)=C(C(=O)OC)C(c2ccccc2)N2C(=O)[C@](O)(C(=O)OC)CC(C#N)=C12 (some centres not stated),-12%[10 µM],.,.
c1cncc(-c2ccc3ncnc(NCCN4CCOCC4)c3c2)c1,-84%,.,.
N#CC1=C(N)NC(SCc2ccc(F)cc2)=C(C#N)C12CCCCC2,-48%,.,13µM*
N#C/C(=C(/O)COc1ccccc1)c1nc2ccccc2s1,.,-5%,?
CC(C)(C)c1ccc(S(=O)(=O)Nc2ccc(Cc3ccncc3)cc2)cc1,-12%[10 µM],4%,?
C[C@@]1(C(NC(=O)c2cccs2)c2ccc(-c3ccccc3)cc2)C[C@H]1C1CCCCC1 (some centres not stated),-144%,10%,.
COc1ccc(C(=O)Oc2cc(N)n(S(=O)(=O)c3ccccc3)n2)cc1,0.71µM*,2%,?
O=C(NNc1nc(=O)c2cccnc2s1)c1ccccc1O,-51%[10 µM],-10%,7.9µM*
Cn1c(=O)c2[nH]c(CCCCc3nc4c([nH]3)c(=O)n(C)c(=S)n4C)nc2n(C)c1=S,-1%[10 µM],.,.
COc1cccc(Nc2ncnc3ccccc23)c1,-61%,.,?
CC1(C)OC(C(O)(c2cc(F)c(F)c(F)c2)c2cc(F)c(F)c(F)c2)C(C(O)(c2cc(F)c(F)c(F)c2)c2cc(F)c(F)c(F)c2)O1 (configuration not stated),-102%[10 µM],.,.
S=C(NCCC(c1ccccc1)c1ccccc1)Nc1ccccc1Cl,-53%,.,20µM*
COc1ccccc1CC(=O)N1CCN(c2cccc(C(F)(F)F)c2)CC1,11%[10 µM],.,13µM*
C[C@H](C(=O)c1ccccc1)[C@@H](c1ccccc1)N1CCOCC1,-2%[10 µM],.,.
CN(C)c1ccccc1C(=O)N1CCCC(C(=O)c2ccc3ccccc3c2)C1 (configuration not stated),9%,?,32µM*
O=C1C=CC2=C3c4cc(O)c(O)cc4C[C@@]3(O)COC2=C1,?,1%,.
CCCCC[C@H](O)/C=C/[C@H]1C(=O)C=C[C@@H]1C/C=C\CCCC(=O)O,5.6µM*!,-1%,.
c1ccc(Nc2nc(-c3cccnc3)nc3ccccc23)cc1,-112%,.,.
O=c1cc(O)cc(/C=C/c2ccc(O)c(O)c2)o1,.,15%,.
O=C(OCn1ncc(Br)c(Br)c1=O)c1ccc(F)cc1,-98%[10 µM],.,4µM*
Cc1cccc(N2CCN(C(c3ccccc3)c3nnnn3C(C)(C)C)CC2)c1C (configuration not stated),-2%[10 µM],-1%,?
COc1cccc(N2CCN(c3ncnc4c3cnn4-c3ccc(C)cc3C)CC2)c1,-124%,.,22µM*
SMILES,HTT ATP protect,ERK EGF block,HTT aggregate
COc1cccc2c1C(CO)N1C(C#N)C3CC(C(=O)O)C(C1C2)N3C (configuration not stated),-55%[10 µM],-2%[57.5 µM],1.1µM*
Cc1cc2nc(-c3ccc(SCc4ccccn4)nc3)[nH]c2cc1C,-70%,?,-12%
O=C(c1cnccn1)N1CCC2(CCN(Cc3ccccc3)CC2)CC1,-4%,10%,.
NC(N)=N/N=C(/c1ccccc1)c1ccc(O)cc1O,-2%[10 µM],.,.
COc1cc2ncnc(NCCCN3CCOCC3)c2cc1OC,38%[10 µM],14%[57.5 µM],-4%[9.22 µM]
Cc1ccc(-c2c[n+]3c(n2-c2ccccc2)CCC3)cc1,-22%[10 µM],0%[57.5 µM],-3%[9.22 µM]
CSc1ccc(NC(=O)[C@H]2CCCC[C@@H]2C(=O)O)cc1,1%[10 µM],.,.
CCOC(=O)/C(C#N)=C\c1ccc(OC)c(OC)c1,4%,-9%,?
Cc1c(C(=O)Nc2ccc3c(c2)OCCO3)sc2nc(-c3ccccc3)cn12,25%[10 µM],?,16µM*
O=C(c1cnccn1)N1CCC2(CCCN(c3cccc(-c4ccccc4)c3)C2)CC1,-81%,21%,.
COc1ccc(C2c3ccc4ccccc4c3Oc3ncn(CCCO)c(=N)c32)cc1 (configuration not stated),-40%[10 µM],40µM*,-10%[9.22 µM]
COc1ccc2nc3c(cc2c1)Cc1ccccc1-3,-119%,13%,.
COC(=O)c1cc(C(=O)OC)n(Cc2ccc(F)cc2)c1C,36%,-3%,14%
COc1cccc(/C=N\n2c(C)nnc2C)c1OC,-25%,.,-11%
CC(Cc1ccccc1)C(=O)NCC1CC1 (configuration not stated),13%,9%,.
O=C1CC2(CCCC2)CC(=O)N1CCCCNCC1COc2ccccc2O1 (configuration not stated),-72%,.,.
O=c1c(Cc2ccc(Cl)cc2)c(O)ccn1Cc1cccc(Cl)c1,-12%[10 µM],.,-32%
CCCC[C@@H]1C[C@H]1C(NC(=O)c1ccccc1)c1ccccc1C(F)(F)F (some centres not stated),-36%,3%,.
CC(=O)N1CCC2(CC1)CCN(c1ccc(-c3ccccc3)cc1)CC2,-125%,?,.
O=C(Cn1cncn1)N/N=C/c1cc([N+](=O)[O-])ccc1O,26%[10 µM],-5%[57.5 µM],9%[9.22 µM]
Cc1ccccc1-n1nnnc1Sc1nnnn1-c1ccccc1,-62%,.,14µM*
COc1ccccc1CNc1ncncc1-c1ccc(C(=O)N(C)C)cc1,2%,.,.
Cc1ccc(S(=O)(=O)NCCSc2nnnn2-c2ccc(C(N)=O)cc2)cc1,-6%,.,2%
CC(C)C(C(=O)Nc1nccs1)c1ccccc1 (configuration not stated),-13%,.,-30%
COc1cccc(-n2nnc3c(=O)n(Cc4c(F)cccc4Cl)cnc32)c1,-9%[0.074 µM],3%,3.2µM*
O=S(=O)(c1ccccc1)N1CCC2(CC1)CN(c1ccccn1)C2,-1%,-4%,.
Nc1nc(-c2ccccc2)c(N=Nc2ccccc2Cl)s1,20%[10 µM],18µM*,?

# From PubChem BioAssay
